Test results taken from PubChem BioAssay.

assay: growth modulation of vineyard yeast isolate – strain RM11-1a, OD600, basal, 24 h, primary screen (AID 1177);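 also: cultures grown under basal conditions with no added stressor; test concentration not given here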; details: S. cerevisiae RM11-1a growth, OD600, 24 h; higher = more signal, called active from +8 up or from −8 down

z-score, inactive:
CC(C)OC(=O)C=C1C[C@@H](c2ccc(C#N)cc2)O[C@@H](c2ccc(C#N)cc2)O1 0.146
CO[C@@H]1COC(=O)CC=C[C@@H](C)COC(=O)[C@H](COCc2ccccc2)NC(=O)CC=C[C@H]1C 0.158
CO[C@@H]1COC(=O)CC=C[C@@H](C)[C@@H]2C=C[C@H](O)[C@@H](COC(=O)CCC[C@H]1C)O2 -0.725
O=C1[C@H]2[C@H]3[C@H](O)[C@H](O)CC(=NO[C@@H]4O[C@H](CO)[C@@H](O)[C@H](O)[C@H]4O)[C@H]3CC[C@H]2C(=O)N1Cc1ccc2c(c1)OCO2 0.929
C=CC[C@@H]1C=C[C@H](ON=Cc2ccc(C(=O)N3[C@H](c4ccc(C)cc4)[C@@H](C)CC[C@H]3C(=O)OC)cc2)[C@@H](CO)O1 0.674
COCCOC(=O)N1C(=O)[C@@]2(c3cc(C#Cc4ccc(OC)cc4)ccc31)[C@H](c1ccc(O)cc1)N1[C@H](c3ccccc3)[C@H](c3ccccc3)OC(=O)[C@H]1[C@@H]2C(N)=O 0.0054
CC(C)(C)N1CC=CC23O[C@@H]4C=CCCOC(=O)C4[C@H]2C(=O)N(CCCCCO)[C@@H]3C1=O (stereo partly specified) 0.449
COCCOC(=O)N1C(=O)[C@@]2(c3cc(C#Cc4ccc(OC)cc4)ccc31)[C@H](C(=O)N1CCN(c3ncccn3)CC1)[C@H]1C(=O)O[C@H](c3ccccc3)[C@H](c3ccccc3)N1[C@@H]2c1ccc(OCCO)cc1 3.06
COC(=O)[C@@H]1CC[C@H](C)[C@@H](c2ccc(C)cc2)N1C(=O)c1ccc(C=NOC(C)CN2CCCCc3nc(C)c(C)cc32)cc1 (stereo partly specified) 0.984
CC(C)CON=C1[C@H]2CCn3c(=O)n(-c4ccccc4)c(=O)n3[C@H]2[C@H](O)[C@@H]2O[C@H]12 0.0254
COCC(=C=CC[C@@H](O)c1ccccc1OCCO)CCO 0.0502
O=C1O[C@@H](c2ccccc2)[C@@H](c2ccccc2)N2[C@@H](c3ccc(OCCO)cc3)[C@]3(C(=O)Nc4ccc(C#CCCO)cc43)[C@@H](C(=O)N3CCCCCCC3)[C@H]12 1.17
C#C[C@@H]1Oc2ccccc2S(=O)(=O)N2CCC[C@H]12 0.494
CCCC[C@H]1OB(O)C[C@H]2C1=C(C)C[C@H]1C(=O)N(C)C(=O)[C@H]12 -0.776
O=C1[C@H]2[C@H]3[C@H](O)[C@H](O)CC(=NOC[C@@H](O)COCc4ccco4)[C@H]3CC[C@H]2C(=O)N1c1cccc(Oc2ccccc2)c1 -0.183
CC(C)[C@H](NC(=O)OC(C)(C)C)[C@@H](O)CC(=O)OC(C)(C)C 0.259
CO[C@H]1COC(=O)CC=C[C@H](C)[C@@H](NS(=O)(=O)c2ccc(C)cc2)COC(=O)CC=C[C@@H]1C -4.14
CCOC(=O)CCN1C(=O)[C@H]2[C@H]3[C@H](O)[C@H](O)CC(=O)[C@H]3CC[C@H]2C1=O -0.336
NC(=O)NCC#Cc1ccc2c(c1)[C@]1(C(=O)N2)[C@H](c2ccc(O)cc2)N2[C@H](c3ccccc3)[C@H](c3ccccc3)OC(=O)[C@H]2[C@@H]1C(=O)N1CCCCCCC1 1.96
CCOC(=O)C[C@H]1[C@H](OC(=O)c2ccc(C(=O)c3ccccc3)cc2)[C@@H](NC(=O)c2ccc(-c3ccccc3)cc2)c2cc(OCCCO)ccc2N1C(=O)c1ccc2ccccc2n1 -0.0276
O=C1[C@H]2[C@H]3[C@H](O)[C@H](O)CC(=NO[C@@H]4O[C@H](CO)[C@@H](O)[C@H](O)[C@H]4O)[C@@H]3CC[C@H]2C(=O)N1Cc1ccccc1 -0.497
CC(C)(C)N1C(=O)[C@H]2[C@H]3[C@H](O)[C@H](O)CC(=NOCc4ccccc4)[C@@H]3CC[C@H]2C1=O -2.23
C[C@@H](c1ccccc1)N1C(=O)[C@H]2[C@H]3[C@H](O)C=CC(=O)[C@@H]3CC[C@H]2C1=O -0.701
CC(C)(C)N1C(=O)[C@H]2[C@H]3[C@H](O)[C@H](O)CC(=NO[C@@H]4O[C@H](CO)[C@@H](O)[C@H](O)[C@H]4O)[C@@H]3CC[C@H]2C1=O -0.471
CCOC(=O)NN=C1C[C@@H](O)[C@@H](O)[C@@H]2[C@@H]3C(=O)N(C(C)(C)C)C(=O)[C@@H]3CC[C@@H]12 -1.23
COC(=O)[C@H](C)NC(=O)CCC1CC(OC(=O)NCCc2ccc(F)cc2)CC2(CCCC(COC(=O)NCCc3ccc(Cl)cc3)O2)O1 (stereo partly specified) 0.825
COc1ccccc1CN1C(=O)c2ccccc2[C@@H](C(=O)NCC(F)(F)F)[C@@H]1c1ccc(CO)cc1 -0.0178
C[C@H]1Cc2c(-c3ccccc3)nc3c(c2CO1)CN(CCOc1ccccc1)CC3 0.671
COCCCNC(=O)[C@@]1(CCS(=O)(=O)c2ccccc2)N=C(c2ccc(OCCCO)cc2)O[C@H]1c1ccccc1 -0.287
O=C1CCCC2OC12C(O)CCc1ccccc1 (stereo unspecified) 0.142
COC(=O)CC=C[C@H](C)[C@@H](OCc1ccccc1Br)C(C)C -0.158
CO[C@H]1COC(=O)[C@@H]2CCCN2C(=O)[C@@H](C)COC(=O)CC=C[C@@H]1C 0.023
CC(C)=CCCC(C)=CCON=C1[C@H]2CCn3c(=O)n(C)c(=O)n3[C@H]2[C@H](O)[C@@H]2O[C@H]12 0.199
CN1C(=O)C2C=CC(C(O)C(c3ccccc3)c3ccccc3)N(NC(=O)OC(C)(C)C)C2C1=O (stereo unspecified) 0.225
CCOC(=O)CCN1C(=O)[C@H]2[C@H]3[C@H](O)[C@H](O)CC(=NNC(=O)OCc4ccc(OC)cc4)[C@@H]3CC[C@H]2C1=O -0.217
CC(CCC(=O)OC[C@H]1O[C@H](C#Cc2ccccc2)C=C[C@@H]1Oc1ccc(C)cc1)=NO[C@@H](C)c1cn([C@H](CO)Cc2ccccc2)nn1 -0.0398
